Results on 20 compounds are retold here after PubChem BioAssay (NCATS).

SMILES strings stand for the structures. Records with an inconclusive call do not appear. A call without a number means that no potency is given here. Active and inactive are the calls of the source. Calls come from the whole dose curve; as a rule, active = well fitted cell-killing curve with a large enough effect; inconclusive = small, poorly fitted or top-dose-only effect, or effect the other way; inactive = flat fitted curve, though single readings scatter.
Potency is the fitted concentration of half-maximal effect.

This experiment can be described thus: Identifying Small Molecule Inhibitors of Pancreatic Cancer Stem Cells (SN12C, Spheroid) (AID 1259360). To be noted: Potency: SN12C spheroid viability; series mostly up to 46.1 µM. The source says: Progenitor-like cancer cells, often referred to as cancer stem cells (CSC), are believed to be the drivers of therapeutic resistance and rapid recurrence. CSCs are postulated to reside in specific niches characterized by low oxygen tension, limited nutrient supply, and high redox load. Selectively targeting CSC, alone or in combination with cytotoxic agents, as a means to produce durable remissions is an appealing concept. Modeling these cells in in vitro setting is an important step in finding new therapies and/or targets. Multiple reports highlight that forcing cells in culture into 3-dimensionaly architectures (spheroids) re-establishes key progenitor-like transcriptional signatures. Pancreatic cancer is among the diseases with the most dismal outlook which is driven, largely, by recurance following front-line therapies. […] In hopes of deriving new insight into the targeting of these pancreatic CSCs we examined three established pancreatic cancer cell lines in cytotoxicity assays versus a collection of approved and investigational drugs. Importantly, we screened these lines as traditional monolayer (2D) and spheroid (3D) formats to gain an appreciation of agents with differential activity.
Multicellular tumor spheroids from Panc1, MiaPaCa-2, and the primary low-passage tissue culture line SB.06 were seeded in stem cell media (SCM) in nonadherent 6-well plates coated with hydrogel (Corning Life Sciences, Chelmsford, Mass) and pancreatic spheres generated for 14 days before screening. Cells were seeded into 1536-well solid-bottom white tissue culture treated Greiner Bio One Plates (789173-F) using a MultiDrop Combi (Thermofisher Scientific) dispenser and a small sterile cassette. One column was media alone to be used as a :"no cells" control. The plates were then covered with sterilized stainless steel gasketed lids from Kalypsys. After allowing cells to attach for 4 hours, 23 nL of test compound or control (negative control DMSO and positive control 9.2 uM Bortezomib-final) were added from a 1536-well polypropylene compound source plate to each well using a 1536 head pin tool from Kalypsys. Cells were then incubated for 48 hours at 37C, 95% relative humidity and 5% CO2. After 48 hours, plates were removed from the incubator and 3 uL of CellTiter-Glo (Promega) was added using an Aurora Flying Reagent Dispenser Bioraptor. Plates were incubated at room temperature for 10 minutes prior to reading the luminescence on the Viewlux (PerkinElmer). The relative luciferase units are used to calculate the percent activity using the activity of DMSO in the cells and no cells columns for normalization of no inhibition and full inhibition respectively.
In the case of `CCOC(CN1C(=O)[C@](CC(=O)Nc2ccc(C)cc2)(NC(=O)Nc2ccc(C)cc2)c2ccccc21)OCC`, the Potency was 18.7 µM (active).

With `O=C(Nc1cc(Cl)cc2c1[nH]c1cnccc12)c1cccnc1`, the Potency result is “inactive”.

Turning to `CO[C@H]1C=CC=C(C)C(=O)NC2=CC(=O)C(NCCN(C)C)=C(C[C@@H](C)C[C@H](OC)[C@@H](O)[C@@H](C)C=C(C)[C@@H]1OC(N)=O)C2=O`, the Potency is 0.0059 µM (active).

Regarding `CN(C)Cc1ccc(-c2nc3cccc4c3n2CCNC4=O)cc1`, the Potency entry was “inactive”.

For the compound `CN1CCN(CCOc2cc(OC3CCOCC3)c3c(Nc4c(Cl)ccc5c4OCO5)ncnc3c2)CC1`, the Potency is 18.7 µM (active).

Take `COc1cc(N2CCC(N3CCN(C)CC3)CC2)ccc1Nc1ncc(Cl)c(Nc2ccccc2S(=O)(=O)C(C)C)n1`: the Potency is 20.9 µM (active).

With `COc1ccc(C2CC(c3ccccc3)=NN2c2ccc(S(N)(=O)=O)cc2)cc1` (stereo not given), the Potency result was “inactive”.

On to `OC[C@H]1O[C@@H](n2cnc3c2NC=NC[C@@H]3O)C[C@H]1O`, for which the Potency entry was “inactive”.

As to `CC1=C(/C=C/C(C)=C/C=C/C(C)=C/C(=O)Nc2ccc(O)cc2)C(C)(C)CCC1`, the Potency was 23.5 µM (active).

For `CS(=O)c1ccc(-c2nc(-c3ccc(F)cc3)c(-c3ccncc3)[nH]2)cc1` (stereo not given), the Potency result was “inactive”.

In the case of `CC(C)[C@H](CO)Nc1nc(Nc2ccc(C(=O)O)c(Cl)c2)c2ncn(C(C)C)c2n1`, the Potency entry is “inactive”.

`Clc1ccc(-c2nc3sccn3c2C=NOCc2ccc(Cl)c(Cl)c2)cc1`: the Potency result was “inactive”.

On to `O=C(O)c1ccc(-c2cc3cccnc3c(-c3ccc4nonc4c3)n2)cc1`, for which the Potency result is “inactive”.

For the compound `CC(C)(C)C(=O)Oc1ccc2c(c1)nc(NC(=O)c1cccc([N+](=O)[O-])c1)n2CCCO`, the Potency result was “inactive”.

Take `O=C1C(Cl)=C(NCCN2CCOCC2)C(=O)c2ncccc21`: the Potency was 14.8 µM (active).

For the compound `CC(C)(C(=O)NCC(F)(F)C(F)(F)F)C(=O)N[C@@H]1C(=O)Nc2ccccc2-c2ccccc21`, the Potency entry is “inactive”.

As to `CO[C@@H](C(=O)N1Cc2[nH]nc(NC(=O)c3ccc(N4CCN(C)CC4)cc3)c2C1)c1ccccc1`, the Potency entry was “inactive”.

Regarding `CC(C)(C)COc1ccc(-n2cc(C(=O)O)cn2)cc1C#N`, the Potency result was “inactive”.

For `O=C(N[C@@H](c1ccccc1)[C@@H]1CCCCN1)c1cccc(C(F)(F)F)c1Cl`, the Potency entry is “inactive”.

As for `CC(C)(C)c1cc(C(=O)O)c(NC(=O)Nc2ccc3[nH]ncc3c2)s1`, the Potency result was “inactive”.
